Assay results taken from PubChem BioAssay AID1259418 (Broad Institute, 2018).
Screen size: about 3,400 compounds; about 840 (25%) were called active. Another 11% or so got no clear call; they are omitted. These entries were drawn from the full list. Entries with a potency or affinity are not part of this list. Unmarked numbers belong to inactive results.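 How the source made its calls: active means fitted half-maximal concentration of signal decrease at or below twice the sample's top tested concentration; inconclusive means flat curve between -70 and -30 percent, or poor fit; inactive means flat within 30 percent, signal rise, or potency above limit.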

Test: inhibitors of Toxoplasma growth in IFN-γ-primed HeLa – cell-based, ME49Luc, luciferase, 72 h, dose response (AID 1259418)
Settings: T. gondii ME49Luc in IFN-y HeLa, stronger effect = lower value, -100% = high-dose IFN-γ control wells; at 19.5 µM unless noted
With `Cc1cccc(-c2nc(Cn3nnc(-c4nc(-c5ccc(Cl)cc5)no4)c3C)c(C)o2)c1` the max activity was 25.6%. Compound `O=C(NCCc1csc(-c2ccccc2)n1)C1CCN(C(=O)CCc2ccccc2)CC1` has a max activity of -11.1%. `CCCCC[C@H](CC(=O)NO)C(=O)N[C@H](C(=O)N1CCC[C@H]1CO)C(C)C` showed a max activity of 15.6%. For `CCOc1ccccc1-c1nc(Cn2c(=O)c3c(C)cc(C)nc3n(-c3ccccc3)c2=O)c(C)o1`, the max activity was 5.33% [at 0.16 µM]. `CC[C@H](C(=O)N1CCCC[C@H]1C(=O)O[C@H](CCc1ccc(OC)c(OC)c1)c1cccc(OCC(=O)NCCNC(=O)COc2cccc([C@@H](CCc3ccc(OC)c(OC)c3)OC(=O)[C@@H]3CCCCN3C(=O)[C@@H](CC)c3cc(OC)c(OC)c(OC)c3)c2)c1)c1cc(OC)c(OC)c(OC)c1` showed a max activity of -14% [at 5 µM]. `Cc1ccc(C)c(-c2coc(-c3ccc(NC(=O)NC4CCCCC4)cc3)n2)c1` showed a max activity of 6.93% [at 0.16 µM]. In the case of `N#Cc1cccc(-c2ccc3c(c2)[C@H]2[C@H](CCN2Cc2ccc4c(c2)OCO4)[C@@H](CO)N3)c1`, the max activity is reported as 21.2% [at 10 µM]. In the case of `N#Cc1cccc(-c2ccc3c(c2)[C@H]2[C@H](CCN2Cc2ccc4c(c2)OCO4)[C@H](CO)N3)c1`, the max activity is reported as 17.9% [at 10 µM]. `C/C=C/c1ccc([C@H]2[C@H]3CN(C(=O)Nc4cccc(OC)c4)CC(=O)N3[C@H]2CO)cc1` gave a max activity of -12% [at 21 µM]. Work on `C/C=C/c1ccc([C@@H]2[C@@H](CO)N3C(=O)CN(C(=O)Nc4cccc(OC)c4)C[C@@H]23)cc1` yielded a max activity of 27% [at 10 µM]. With `CCCC#Cc1ccc([C@@H]2[C@H]3CN(C(=O)Nc4cccc(F)c4)CC(=O)N3[C@H]2CO)cc1` the max activity was 7.32% [at 0.16 µM]. `CC(C)CC(=O)N1CCC(C(=O)NCCc2csc(-c3cccs3)n2)CC1` showed a max activity of 7.82%. `Cc1ccc(C)c(-c2coc(-c3ccc(NC(=O)Nc4ccc5c(c4)OCO5)cc3)n2)c1` showed a max activity of 81.1%. For `CCc1nc(OCC(=O)Nc2cccc(C)c2)c2ccccc2n1`, the max activity was -9.62% [at 1.35 µM]. With `Cc1cccc(OCC(=O)N2CSC[C@@H]2C(=O)NCCc2csc(-c3ccccc3)n2)c1` the max activity was -20.7% [at 0.68 µM]. `Cc1ccc2c(c1C)-n1cccc1C1(CCN(C(=O)c3c(F)cccc3F)CC1)N2` showed a max activity of -8.13% [at 0.16 µM]. Work on `NC(=O)C1(N2CCCCC2)CCN(c2ncc(NC(=O)c3cccs3)cc2C(=O)O)CC1` yielded a max activity of 8.78% [at 0.16 µM]. Work on `CSc1cccc(NC(=O)Nc2ccc(-c3nc(-c4ccc(C)cc4)co3)cc2)c1` yielded a max activity of 26.9%. Work on `O=C(Cn1c(=O)c(S(=O)(=O)c2ccccc2)cc2ccccc21)NC1CCCCC1` yielded a max activity of 2.73%. With `Fc1ccc(CSc2nc(NCc3ccco3)c3ccccc3n2)cc1` the max activity was -10.7% [at 2.6 µM]. Work on `Cc1nc(-c2cc(S(=O)(=O)N3CCC(Cc4ccccc4)CC3)c(C)s2)sc1C` yielded a max activity of 9.1% [at 0.16 µM]. For `CCOc1ccccc1-c1nc(CSc2nc3c(c(=O)[nH]2)CN(CCOC)CC3)c(C)o1`, the max activity was 20.2% [at 10 µM]. For `CCc1nc(OCC(=O)Nc2ccccc2F)c2ccccc2n1`, the max activity was 12.8% [at 10 µM]. For `COc1ccc(NC(=O)CN2CCC3(CC2)N=C(c2cccc(F)c2)C(=O)N3)cc1Cl`, the max activity was 18.3% [at 5 µM]. With `Cc1ccc(CSC2=Nc3ccccc3C3=NC(CC(=O)NC4CCCCC4)C(=O)N23)c(C)c1` (centres undefined) the max activity was 15.1% [at 5 µM]. Compound `O=C(CN1CCC2(CC1)N=C(c1ccc(F)cc1)C(=O)N2)Nc1ccccc1C(F)(F)F` has a max activity of 7.82% [at 10 µM]. Work on `O=C(COc1ccccc1Cl)Nc1cncc(-c2nc3ccccc3o2)c1` yielded a max activity of -6.28% [at 2.6 µM]. For `COc1cccc(N(Cc2nc(-c3cccc(Cl)c3)oc2C)S(=O)(=O)c2ccccc2)c1`, the max activity was 9.67% [at 0.68 µM]. `COc1cccc(N(Cc2nc(-c3ccccc3)oc2C)S(=O)(=O)c2ccccc2)c1` gave a max activity of -4.33%. In the case of `COc1ccc(N(Cc2nc(-c3cccc(C)c3)oc2C)S(=O)(=O)c2ccc(C)cc2)cc1`, the max activity is reported as -7.34% [at 1.35 µM]. For `COc1ccc(N(Cc2nc(-c3cccc(C)c3)oc2C)S(=O)(=O)c2ccc(OC)cc2)cc1`, the max activity was -8.14% [at 0.35 µM]. With `COc1ccc(N(Cc2nc(-c3cccc(Cl)c3)oc2C)S(=O)(=O)c2ccc(OC)cc2)cc1` the max activity was -8.48% [at 2.6 µM]. Work on `COc1ccc(CC(=O)N2CCC3(CC2)Nc2cc(F)ccc2-n2cccc23)cc1OC` yielded a max activity of 6.12% [at 2.6 µM]. `COc1ccc(-c2nc3c(s2)CN(S(=O)(=O)c2ccc(C(C)C)cc2)CC3)cc1` gave a max activity of 10.1% [at 0.16 µM]. `CCCN1CCc2nc(SCc3nc(-c4ccc(OCC)c(OC)c4)oc3C)[nH]c(=O)c2C1` gave a max activity of 28.6% [at 0.16 µM]. Compound `Cc1ccc(-c2coc(-c3ccc(NC(=O)Nc4ccc(F)cc4)cc3)n2)cc1` has a max activity of 8.43% [at 10 µM]. `Cc1c(-c2n[nH]c(=S)n2-c2ccccc2)sc2nc3n(c(=O)c12)CCC3` showed a max activity of -9.68% [at 0.16 µM]. With `CCc1cccc(NC(=O)COc2nc(CC)nc3ccccc23)c1` the max activity was -10.7% [at 10 µM]. Work on `Cn1cccc1C(=O)Nc1ccc2c(c1)CCC(=O)N2` yielded a max activity of 85.5%. For `Cc1nc(OCC(=O)NCc2ccccc2)c2ccccc2n1`, the max activity was 19.6% [at 0.16 µM]. With `Cn1c(=O)c(C(=O)Nc2ccccc2)cc2cccnc21` the max activity was 14.2% [at 2.6 µM]. For `CCc1nc(OCC(=O)Nc2ccccc2Cl)c2ccccc2n1`, the max activity was -7.29% [at 1.35 µM]. In the case of `Cc1nc(C)c(C(=O)N2CCCC2c2nc(-c3ccc(F)cc3F)no2)s1` (centres undefined), the max activity is reported as 25.6% [at 10 µM]. Compound `CCc1nc(OCC(=O)Nc2c(C)cc(C)cc2C)c2ccccc2n1` has a max activity of 7.02% [at 2.6 µM]. Work on `Cc1ccc(CNC(=O)Nc2ccc(-c3nc(-c4ccccc4)co3)cc2)cc1` yielded a max activity of 90.3% [at 10 µM]. Compound `CN1C(=O)c2cc(NC(=O)Cc3cccs3)ccc2OC[C@H]2O[C@@H](CC(=O)NCc3ccc(-c4ccccc4)cc3)CC[C@@H]21` has a max activity of -7.79% [at 1.2 µM]. Work on `Cc1oc(-c2ccccc2)nc1Cn1nnc(-c2nc(-c3ccccc3Br)no2)c1C` yielded a max activity of -8.57% [at 0.35 µM]. Work on `CC(=O)O[C@H]1C[C@@H](OC(C)=O)C(C)(C)C2C[C@@H](OC(C)=O)[C@@]3(C)C4=CC(=O)O[C@@H](c5ccoc5)[C@]4(C)CCC3[C@]21C` (some centres undefined) yielded a max activity of -9.83% [at 5 µM]. In the case of `Cc1ccc(CNC(=O)Nc2ccc(-c3nc(-c4ccc(C)cc4C)co3)cc2)cc1`, the max activity is reported as 14.7% [at 0.16 µM]. `CCCCC(=O)Nc1ccc(-c2nc(-c3cc(C)ccc3C)co2)cc1` gave a max activity of -7.17% [at 5 µM]. With `O=C1CNC[C@@H]2[C@H](c3ccc(C#Cc4cccnc4)cc3)[C@H](CO)N12` the max activity was 36.8%. Compound `N#Cc1ccc(-c2ccc([C@H]3[C@@H](CO)N4C(=O)CNC[C@@H]34)cc2)cc1` has a max activity of 52.5%. For `O=C1CNC[C@@H]2[C@H](c3ccc(C#Cc4cccnc4)cc3)[C@@H](CO)N12`, the max activity was 42.6%. `O=C1CC2C(CCN2Cc2ccc(F)cc2)N1CCN1CCOCC1` (centres undefined) showed a max activity of 15.6% [at 10 µM]. Work on `Cc1ccc(-c2coc(-c3ccc(NC(=O)c4sccc4C)cc3)n2)c(C)c1` yielded a max activity of 14.5%. Compound `COC[C@H](N)C(=O)N1CCC(Cc2nnc(SC)n2C)CC1` has a max activity of 32.3%. With `Cc1nc(Cn2cnc(-c3nc(C(=O)NCc4cc(F)cc(F)c4)c4ccccn34)c2)cs1` the max activity was -10.1%. Work on `Cc1ccc(C)c(-c2coc(-c3ccc(NC(=O)Nc4cccc(F)c4)cc3)n2)c1` yielded a max activity of 9.94% [at 2.6 µM]. Work on `CC(C)Oc1ccc(NC(=O)c2nc3c(n2C(C)C)CCN(C(=O)c2ccccc2)C3)cc1` yielded a max activity of -6.92% [at 2.6 µM]. `Cc1ccc(-c2nc(Cn3nnc(-c4nc(-c5cccc(C(F)(F)F)c5)no4)c3C)c(C)o2)cc1` showed a max activity of 13.1%. `CCOC(=O)CSC1=Nc2ccccc2C2=NC(CC(=O)NCc3ccccc3OC)C(=O)N12` (centres undefined) showed a max activity of -7.6% [at 0.68 µM]. Compound `Cc1cccc(-c2nc(Cn3nnc(-c4nc(-c5cccnc5)no4)c3C)c(C)o2)c1` has a max activity of -5.69% [at 2.6 µM]. Compound `O=C(Nc1ccc(-c2nc(-c3ccccc3)co2)cc1)c1ccccc1` has a max activity of 74.5%. For `O=C(Nc1ccc(-c2nc(-c3ccccc3)co2)cc1)c1ccc(F)cc1`, the max activity was 21.2% [at 1.35 µM]. Compound `O=C(Nc1ccc(-c2nc(-c3ccccc3)co2)cc1)c1ccc(Cl)cc1` has a max activity of 21.8% [at 5 µM]. Compound `Cc1ccc(-c2coc(-c3ccc(NC(=O)c4cccc(F)c4)cc3)n2)cc1` has a max activity of 42.3%. With `COc1ccc(-c2nc(Cn3nnc(-c4nc(-c5cccc(Cl)c5)no4)c3C)c(C)o2)cc1` the max activity was -6.44% [at 0.35 µM]. For `Cc1nc(CCNC(=O)C2CCN(S(=O)(=O)c3cc(F)ccc3F)CC2)cs1`, the max activity was 21.6% [at 2.6 µM]. With `Cc1ccc(C(=O)Nc2c(C(=O)N3CCN(c4ccccn4)CC3)[nH]c3ccccc23)cc1` the max activity was -27.2%.
